{"source": "PubChem BioAssay (Tox21)", "note": "Several values for one entry are separate records, joined by “and”; a condition that tells them apart may be missing. Equal entries are not always repeated. Records with an inconclusive call do not appear. Entries that show only a call come without a potency. Activity calls are given as the source filed them. Calls come from the whole dose curve; as a rule, active = well fitted inhibition curve with a large enough effect in the signal ratio in the repeat runs (not every such curve was filed as active); inconclusive = weak or mixed curves, or effect the other way; inactive = no such curve, though single readings can be large or run the other way; the % refers to the signal ratio. Potency is the fitted concentration of half-maximal effect.", "data": [{"molecular_target": "Glucocorticoid receptor (Homo sapiens) (UniProt P04150)", "sequence (P04150 whole entry, looked up)": "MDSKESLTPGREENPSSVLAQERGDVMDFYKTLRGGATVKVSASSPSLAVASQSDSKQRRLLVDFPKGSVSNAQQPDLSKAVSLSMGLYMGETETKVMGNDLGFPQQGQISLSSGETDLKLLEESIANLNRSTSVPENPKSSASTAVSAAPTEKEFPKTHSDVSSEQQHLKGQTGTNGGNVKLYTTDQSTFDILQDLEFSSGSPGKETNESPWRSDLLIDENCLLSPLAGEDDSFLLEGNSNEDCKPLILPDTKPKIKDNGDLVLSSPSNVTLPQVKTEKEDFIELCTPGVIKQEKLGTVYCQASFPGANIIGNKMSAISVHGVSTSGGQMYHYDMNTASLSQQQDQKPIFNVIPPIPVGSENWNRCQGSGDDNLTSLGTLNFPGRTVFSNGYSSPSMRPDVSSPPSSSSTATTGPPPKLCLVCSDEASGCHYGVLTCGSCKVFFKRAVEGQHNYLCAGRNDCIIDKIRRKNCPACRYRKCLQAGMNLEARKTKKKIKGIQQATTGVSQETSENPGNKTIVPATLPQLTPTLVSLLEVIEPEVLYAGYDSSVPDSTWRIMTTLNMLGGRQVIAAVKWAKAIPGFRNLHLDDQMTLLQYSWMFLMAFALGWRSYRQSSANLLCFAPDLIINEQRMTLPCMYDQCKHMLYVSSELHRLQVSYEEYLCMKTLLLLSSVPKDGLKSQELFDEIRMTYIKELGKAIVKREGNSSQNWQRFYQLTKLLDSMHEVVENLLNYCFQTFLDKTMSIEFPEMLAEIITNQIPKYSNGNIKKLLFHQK", "experiment": "qHTS assay to identify small molecule antagonists of the glucocorticoid receptor (GR) signaling pathway (AID 720692)", "details": "GR-bla HeLa, beta-lactamase FRET ratio, dexamethasone-stimulated, 18 h; series mostly up to 58.5 µM", "summary_of_the_method": "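Fluorescence from cleaved LiveBLAzer B/G FRET substrate reports GRE-driven beta-lactamase in HeLa cells; compounds are tested against 5 nM dexamethasone (final) over 18 h at 37 C, substrate incubation 2 h at room temperature.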", "values": [{"smiles": "Cc1cc(O)cc(C)c1Cl", "Potency": "inactive"}, {"smiles": "COCC(=O)O", "Potency": "inactive"}, {"smiles": "O=Nc1ccc(O)cc1", "Potency": "inactive"}, {"smiles": "CC(C)Cc1ccccc1", "Potency": "inactive"}, {"smiles": "CN(C)c1cccc(O)c1", "Potency": "inactive"}, {"smiles": "CCOC(=O)C1OC1c1ccccc1", "note": "(configuration not stated)", "Potency": "inactive"}, {"smiles": "Cc1cc(NS(=O)(=O)c2ccc(N)cc2)no1", "Potency": "inactive"}, {"smiles": "CCc1ccc(O)cc1", "Potency": "inactive"}, {"smiles": "OC1CCCC1", "Potency": "inactive"}, {"smiles": "CCCCNC(N)=O", "Potency": "inactive"}, {"smiles": "CS(=O)(=O)c1ccc([C@@H](O)[C@@H](CO)NC(=O)C(Cl)Cl)cc1", "Potency": "inactive"}, {"smiles": "Clc1cc(Cl)c(Cl)cc1Cl", "Potency": "inactive"}, {"smiles": "CC(=O)Nc1ccc(C(=O)O)cc1", "Potency": "inactive"}, {"smiles": "CCCCCCCCCCCCN", "Potency": "inactive"}, {"smiles": "CCCCC(CC)COC(C)=O", "note": "(configuration not stated)", "Potency": "inactive"}, {"smiles": "CCCCCC/C=C/CCCCCCCC(=O)O", "Potency": "inactive"}, {"smiles": "O=C1O[C@H](CO)[C@@H](O)[C@H](O)[C@H]1O", "Potency": "inactive"}, {"smiles": "O=C1N=C(O)CN1/N=C/c1ccc(-c2ccc([N+](=O)[O-])cc2)o1", "Potency": "inactive"}, {"smiles": "OCC1CCCO1", "note": "(configuration not stated)", "Potency": "inactive"}, {"smiles": "CCCCCCCCCCC=CC1CC(=O)OC1=O", "note": "(configuration not stated)", "Potency": "15.6 µM (active) and 49 µM (active)"}, {"smiles": "OCCOCCOCCOCCO", "Potency": "inactive"}, {"smiles": "O=C(O)c1ccc([N+](=O)[O-])cc1", "Potency": "inactive"}, {"smiles": "C=C(C)C(=O)OCC(CC)(COC(=O)C(=C)C)COC(=O)C(=C)C", "Potency": "inactive"}, {"smiles": "Clc1ccc(Cl)c(Cl)c1Cl", "Potency": "inactive"}, {"smiles": "C=C1C2CCC(C2)C1(C)C", "note": "(configuration not stated)", "Potency": "inactive"}, {"smiles": "CC(C)(C)C1CCC(O)CC1", "note": "(configuration not stated)", "Potency": "inactive"}, {"smiles": "Cc1ccc(N)c(S(=O)(=O)O)c1", "Potency": "inactive"}, {"smiles": "COCC(C)O", "note": "(configuration not stated)", "Potency": "inactive"}, {"smiles": "CC1CC(OC(=O)c2ccccc2O)CC(C)(C)C1", "note": "(configuration not stated)", "Potency": "inactive"}, {"smiles": "CCOC(=O)/C=C\\C(=O)OCC", "Potency": "inactive"}, {"smiles": "CCCCCCCCCCCCOCC1CO1", "note": "(configuration not stated)", "Potency": "inactive"}, {"smiles": "C[C@@H]1O[C@@H](OC[C@H]2O[C@@H](Oc3c(-c4ccc(O)c(O)c4)oc4cc(O)cc(O)c4c3=O)[C@H](O)[C@@H](O)[C@@H]2O)[C@H](O)[C@H](O)[C@H]1O", "Potency": "inactive"}]}]}
